T1: RBFOX1 RRM (Homo sapiens, UniProt Q9NWB1 109-208)
T1 sequence: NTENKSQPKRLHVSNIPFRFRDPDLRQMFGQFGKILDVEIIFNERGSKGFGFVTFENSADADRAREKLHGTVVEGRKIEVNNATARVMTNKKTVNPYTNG

B1: GACACAU (DNA:RNA)
RNA: GGGAGACCGGAAUUCAGAUUGUCCGACACAUUUAAAUCCCGUCGUAGCCACCA
DNA 1: CAATCTGAATTCCGGTCTCCC
DNA 2: TGGTGGCTACGACGGGATT
B2: GAACACU (DNA:RNA)
RNA: B1 RNA with C27A, A28C, C29A, A30C
DNA 1: CAATCTGAATTCCGGTCTCCC
DNA 2: TGGTGGCTACGACGGGATT
B3: AGUUCUC (DNA:RNA)
RNA: B1 RNA with G25A, A26G, C27U, A28U, A30U, U31C
DNA 1: CAATCTGAATTCCGGTCTCCC
DNA 2: TGGTGGCTACGACGGGATT
B4: CUCUCGG (DNA:RNA)
RNA: B1 RNA with G25C, A26U, A28U, A30G, U31G
DNA 1: CAATCTGAATTCCGGTCTCCC
DNA 2: TGGTGGCTACGACGGGATT
B5: GAGGGCA (DNA:RNA)
RNA: B1 RNA with C27G, A28G, C29G, A30C, U31A
DNA 1: CAATCTGAATTCCGGTCTCCC
DNA 2: TGGTGGCTACGACGGGATT
B6: UGCACGG (DNA:RNA)
RNA: B1 RNA with G25U, A26G, A30G, U31G
DNA 1: CAATCTGAATTCCGGTCTCCC
DNA 2: TGGTGGCTACGACGGGATT
B7: ACCACGG (DNA:RNA)
RNA: B1 RNA with G25A, A26C, A30G, U31G
DNA 1: CAATCTGAATTCCGGTCTCCC
DNA 2: TGGTGGCTACGACGGGATT
B8: UGCACAA (DNA:RNA)
RNA: B1 RNA with G25U, A26G, U31A
DNA 1: CAATCTGAATTCCGGTCTCCC
DNA 2: TGGTGGCTACGACGGGATT
B9: ACGCUGC (DNA:RNA)
RNA: GGGAGACCGGAAUUCAGAUUGUCCACGCUGCUUAAAUCCCGUCGUAGCCACCA
DNA 1: CAATCTGAATTCCGGTCTCCC
DNA 2: TGGTGGCTACGACGGGATT
B10: UGCACGA (DNA:RNA)
RNA: B1 RNA with G25U, A26G, A30G, U31A
DNA 1: CAATCTGAATTCCGGTCTCCC
DNA 2: TGGTGGCTACGACGGGATT
B11: UGCACGC (DNA:RNA)
RNA: B1 RNA with G25U, A26G, A30G, U31C
DNA 1: CAATCTGAATTCCGGTCTCCC
DNA 2: TGGTGGCTACGACGGGATT
B12: UGCCCGG (DNA:RNA)
RNA: B9 RNA with A25U, C26G, G27C, U29C, C31G
DNA 1: CAATCTGAATTCCGGTCTCCC
DNA 2: TGGTGGCTACGACGGGATT
B13: UGUCUGC (DNA:RNA)
RNA: B9 RNA with A25U, C26G, G27U
DNA 1: CAATCTGAATTCCGGTCTCCC
DNA 2: TGGTGGCTACGACGGGATT
B14: UGCACCA (DNA:RNA)
RNA: B1 RNA with G25U, A26G, A30C, U31A
DNA 1: CAATCTGAATTCCGGTCTCCC
DNA 2: TGGTGGCTACGACGGGATT
B15: UUCUUAU (DNA:RNA)
RNA: B1 RNA with G25U, A26U, A28U, C29U
DNA 1: CAATCTGAATTCCGGTCTCCC
DNA 2: TGGTGGCTACGACGGGATT
B16: UGAUCGU (DNA:RNA)
RNA: B1 RNA with G25U, A26G, C27A, A28U, A30G
DNA 1: CAATCTGAATTCCGGTCTCCC
DNA 2: TGGTGGCTACGACGGGATT
B17: CCACUCA (DNA:RNA)
RNA: B9 RNA with A25C, G27A, G30C, C31A
DNA 1: CAATCTGAATTCCGGTCTCCC
DNA 2: TGGTGGCTACGACGGGATT
B18: GCAAACU (DNA:RNA)
RNA: B1 RNA with A26C, C27A, C29A, A30C
DNA 1: CAATCTGAATTCCGGTCTCCC
DNA 2: TGGTGGCTACGACGGGATT
B19: GGAACAC (DNA:RNA)
RNA: B1 RNA with A26G, C27A, U31C
DNA 1: CAATCTGAATTCCGGTCTCCC
DNA 2: TGGTGGCTACGACGGGATT
B20: AGCAUGA (DNA:RNA)
RNA: B9 RNA with C26G, G27C, C28A, C31A
DNA 1: CAATCTGAATTCCGGTCTCCC
DNA 2: TGGTGGCTACGACGGGATT
B21: AAGCAUG (DNA:RNA)
RNA: B9 RNA with C26A, U29A, G30U, C31G
DNA 1: CAATCTGAATTCCGGTCTCCC
DNA 2: TGGTGGCTACGACGGGATT
B22: AGCCUGC (DNA:RNA)
RNA: B9 RNA with C26G, G27C
DNA 1: CAATCTGAATTCCGGTCTCCC
DNA 2: TGGTGGCTACGACGGGATT
B23: AGAAUGC (DNA:RNA)
RNA: B9 RNA with C26G, G27A, C28A
DNA 1: CAATCTGAATTCCGGTCTCCC
DNA 2: TGGTGGCTACGACGGGATT
B24: AAGCAUC (DNA:RNA)
RNA: B9 RNA with C26A, U29A, G30U
DNA 1: CAATCTGAATTCCGGTCTCCC
DNA 2: TGGTGGCTACGACGGGATT
B25: ACCAGCA (DNA:RNA)
RNA: B9 RNA with G27C, C28A, U29G, G30C, C31A
DNA 1: CAATCTGAATTCCGGTCTCCC
DNA 2: TGGTGGCTACGACGGGATT
B26: AGCAUGC (DNA:RNA)
RNA: B9 RNA with C26G, G27C, C28A
DNA 1: CAATCTGAATTCCGGTCTCCC
DNA 2: TGGTGGCTACGACGGGATT
B27: UAGCAUC (DNA:RNA)
RNA: B9 RNA with A25U, C26A, U29A, G30U
DNA 1: CAATCTGAATTCCGGTCTCCC
DNA 2: TGGTGGCTACGACGGGATT
B28: UAGCAUG (DNA:RNA)
RNA: B9 RNA with A25U, C26A, U29A, G30U, C31G
DNA 1: CAATCTGAATTCCGGTCTCCC
DNA 2: TGGTGGCTACGACGGGATT
B29: AGCAUAA (DNA:RNA)
RNA: B1 RNA with G25A, A26G, C29U, U31A
DNA 1: CAATCTGAATTCCGGTCTCCC
DNA 2: TGGTGGCTACGACGGGATT
B30: AAGCAUA (DNA:RNA)
RNA: B9 RNA with C26A, U29A, G30U, C31A
DNA 1: CAATCTGAATTCCGGTCTCCC
DNA 2: TGGTGGCTACGACGGGATT
B31: UAGCAUA (DNA:RNA)
RNA: B9 RNA with A25U, C26A, U29A, G30U, C31A
DNA 1: CAATCTGAATTCCGGTCTCCC
DNA 2: TGGTGGCTACGACGGGATT

Substitutions are numbered along the chain they refer to; changes in the protein carry UniProt numbers. The full ranking holds about 16,000 sequences; the median of “ka relative to ugcaugu” is about 0.0091, and the highest 2% start at about 0.032. What follows is part of a selection rich in the highest values, with near analogues and random picks from the rest.

The target of this assay is T1, RBFOX1 RRM. The experiment in a line: EMSA; HiTS-Eq, 1 nM pool, 10 min; buffer printed only for the single-RNA assays: 10 mM Tris pH 7.5, 150 mM NaCl, 3.4 mM EDTA, 0.001% NP-40, 30 C. The settings on record: tags: His6 N-terminal (pET28a); label: 5' 32P. The method, boiled down:
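These values rest on relative association constants, computed from read-count changes of each RNA species versus the control reaction and normalised to the cognate motif. Reads came from free RNA recovered by 8% native PAGE after purified RbFox RRM (wild type or mutant) at increasing concentrations was equilibrated for 10 min in 50 µL with 1 nM of a 5′-radiolabelled pool with 7 randomized nucleotides and DNA-annealed flanks.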
Consider B1, for which the binding signal is 0.000474 KA relative to UGCAUGU.

For the molecule B2, the binding signal was 0.00588 KA relative to UGCAUGU.

On to B3, for which the binding signal is 0.0138 KA relative to UGCAUGU.

On to B4, for which the binding signal is 0.0101 KA relative to UGCAUGU.

In the case of B5, the binding signal is 0.0138 KA relative to UGCAUGU.

B6: the binding signal was 0.077 KA relative to UGCAUGU.

With B7, the binding signal was 0.0054 KA relative to UGCAUGU.

Turning to B8, the binding signal is 0.00911 KA relative to UGCAUGU.

Consider B9, for which the binding signal was 0.0121 KA relative to UGCAUGU.

As for B10, the binding signal is 0.0767 KA relative to UGCAUGU.

As to B11, the binding signal was 0.252 KA relative to UGCAUGU.

B12: the binding signal was 0.0184 KA relative to UGCAUGU.

Turning to B13, the binding signal was 0.0316 KA relative to UGCAUGU.

B14: the binding signal was 0.00925 KA relative to UGCAUGU.

As for B15, the binding signal was 0.00377 KA relative to UGCAUGU.

For the molecule B16, the binding signal is 0.0285 KA relative to UGCAUGU.

Turning to B17, the binding signal was 0.0037 KA relative to UGCAUGU.

With B18, the binding signal is 0.00432 KA relative to UGCAUGU.

For B19, the binding signal was 0.0079 KA relative to UGCAUGU.

In the case of B20, the binding signal is 0.35 KA relative to UGCAUGU.

For the molecule B21, the binding signal is 0.674 KA relative to UGCAUGU.

With B22, the binding signal is 0.0203 KA relative to UGCAUGU.

In the case of B23, the binding signal was 0.022 KA relative to UGCAUGU.

For the molecule B24, the binding signal was 0.0137 KA relative to UGCAUGU.

For B25, the binding signal was 0.0049 KA relative to UGCAUGU.

For B26, the binding signal was 0.888 KA relative to UGCAUGU.

In the case of B27, the binding signal was 0.0216 KA relative to UGCAUGU.

For the molecule B28, the binding signal is 0.795 KA relative to UGCAUGU.

Consider B29, for which the binding signal is 0.00471 KA relative to UGCAUGU.

For B30, the binding signal was 0.00459 KA relative to UGCAUGU.

As for B31, the binding signal is 0.011 KA relative to UGCAUGU.
